Experimental data reported in PubChem BioAssay AID2732 (Emory University Molecular Libraries Screening Center, 2010).
In all, about 220,000 compounds went through this assay and about 8,200 (3.7%) were called active. Shown is part of a subset that was picked to be rich in actives. A number with no mark means an inactive call.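 How the source made its calls: active means compounds that reduced the stress-induced luciferase reporter signal by more than about 70% of percent inhibition (limit read from the data); inactive means the rest.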

assay: blockers of ER-stress CHOP reporter expression – cell-based, unfolded protein response, luciferase reporter, primary screen (AID 2732); conditions: CHO-K1 CHOP-promoter luciferase, tunicamycin-induced, 15-18 h; at 10 µM; active compounds read high;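 further: 0% = tunicamycin plus vehicle and 100% = wells without tunicamycin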

Structure (SMILES)	inhibition
CCOC(=O)C1CCN(C(=O)Nc2cccc(OC)c2)CC1	6.27%
COc1ccc(/C=C2/S/C(=N/N=C3\CC4CCC3(C)C4(C)C)NC2=O)cc1 (stereo unspecified)	88.5% (active)
Cc1cc(C)cc(OCC(=O)Nc2nc3ccc([N+](=O)[O-])cc3s2)c1	89.4% (active)
CC(C)Cc1nnc(NC(=O)CCC(=O)Nc2ccc3cn[nH]c3c2)s1	-20.9%
Cc1ccc(NC(=O)COC(=O)CCc2nc3ccccc3n2-c2ccccc2)c(C)c1	2.62%
O=[N+]([O-])c1cc([N+](=O)[O-])c2cccnc2c1O	16.7%
C[C@@H](NC(=O)OC(C)(C)C)c1nnc(S(=O)(=O)Cc2ccccc2)o1	86.2% (active)
O=C(C(Cc1ccccc1)n1cccc1)N1CCN(C2CCCCC2)CC1 (stereo unspecified)	72.6% (active)
CCOC(=O)c1sc(=S)n(-c2cccc(OC)c2)c1N	7.44%
Cc1cc(C)cc(N(CC(=O)NCC2CCCO2)S(=O)(=O)c2c(C)noc2C)c1 (stereo unspecified)	23.4%
O=C(Nc1nnc(SCc2c(Cl)cccc2Cl)s1)C1CCCO1 (stereo unspecified)	18.8%
CCOC(=O)NNc1cc(C(F)(F)F)ccn1	-10.6%
S=c1[nH]nc(-c2ccco2)n1/N=C/c1ccccc1	13.8%
CCCCN1CCNC1=S	11%
COc1ccc(CCNS(=O)(=O)c2cccc3cccnc23)cc1OC	0.78%
COc1cc(/C=N/NC(=O)Nc2ccccc2)ccc1OCCOc1ccccc1C	104% (active)
O=C(Cc1nc2ccccc2[nH]c1=O)c1ccc(Cl)cc1	-13.2%
COc1ccc(CCN2C(=O)N(c3ccc(OC)cc3)C(=O)C2CC(=O)Nc2ccc(OC)cc2)cc1 (stereo unspecified)	-32.7%
N/C(=N\OC(=O)Nc1ccccc1)c1ccno1	-5.09%
Nc1c(Cl)cc(S(N)(=O)=O)cc1S(N)(=O)=O	4.35%
Cc1cc(NC(=O)CCC2COc3ccccc3O2)no1 (stereo unspecified)	7.18%
Cc1nn2c(NCCN(C)C)c3c(nc2c1-c1ccccc1)CCC3	-22%
COc1ccc(N2CCN(c3ccc([N+](=O)[O-])nc3)CC2)cc1	10.8%
C/C=C(/C)C(=O)O[C@@H]1c2cc3c(c4c2[C@@]2(CO4)C(=O)C(OC)=C(OC)C=C2C[C@@H](C)[C@H]1C)OCO3	2.19%

Structure (SMILES)	inhibition
CCn1c2ccccc2c2cc(NC(=O)Nc3ccc([N+](=O)[O-])cc3C)ccc21	31.1%
O=C(O)[C@@H]1CCCN1c1ncnc2sc3c(c12)CCC3	-1.98%
CSc1nc(-c2ccco2)nn1C(=O)c1ccccc1Cl	78.2% (active)
CCOC(=O)c1[nH]c2c(c1C)C(=O)CC(c1ccc(N(C)C)cc1)C2 (stereo unspecified)	9.42%
NNC(=O)c1oc2nc(-c3ccccc3)cc(-c3ccco3)c2c1N	-41.2%
CC(C)Cc1nc(Cl)c(C#N)c2c1CCC2	17.9%
CSCCC1NC2(C(=O)Nc3ccc(Cl)cc32)[C@@H]2C(=O)N(C3CCCC3)C(=O)[C@H]12 (stereo partly specified)	85.7% (active)
N#Cc1c(C(F)(F)F)cc(-c2cccs2)nc1N1CCCCC1	12.1%
CCCn1c(C(O)c2ccc(OCC)cc2)nc2ccccc21 (stereo unspecified)	19%
CSc1nc(-c2ccco2)nn1C(=O)CCc1ccccc1	37.2%
Cc1ccc2nc(-c3ccc(SCC(=O)Nc4cc(C)on4)nc3)[nH]c2c1	91.1% (active)
Cn1cccc1/C=N/NC(=O)CNc1cccc2ccccc12	10.8%
CC(OC(=O)c1ccc(NS(=O)(=O)c2ccc3[nH]c(=O)[nH]c3c2)cc1)C(=O)Nc1cccc(Cl)c1Cl (stereo unspecified)	-9.73%
COc1ccc2c(c1)C(C)=CC(C)(C)N2C(=O)Nc1ccccc1	7.45%
CCOC(=O)C1=C(C)NC(=O)NC1c1ccccc1 (stereo unspecified)	5.41%
CCc1c(C)nc(N2CCN(Cc3ccccc3)CC2)[nH]c1=O	80% (active)
COc1c(O)cc2oc(-c3ccc(O)c(O)c3)cc(=O)c2c1O	-13.9%
CCOC(=O)c1c(NC(=S)NC)sc2c1CCCC2	14.4%
CCOc1ccc2nc(SC(CC)C(=O)Nc3cc(C)on3)sc2c1 (stereo unspecified)	27.5%
CC1(C)CC(CNCCC(c2ccc(F)cc2)c2ccco2)CCO1 (stereo unspecified)	10.6%
Cc1nc(N)sc1N=Nc1c(C)n(C)n(-c2ccccc2)c1=O	4.59%
O=C(NCCc1ccccn1)c1cccnc1Oc1ccc(Cl)cc1	18.1%
OC(c1nc2ccccc2[nH]1)C(O)C(O)C(O)c1nc2ccccc2[nH]1 (stereo unspecified)	4.88%
Cc1ccc(C(=O)N/C(=C/c2ccc(-c3cccc([N+](=O)[O-])c3)o2)C(=O)NCCCN(C)C)cc1	8.44%

Structure (SMILES)	inhibition
O=C(NNS(=O)(=O)c1ccccc1C(F)(F)F)c1cc2ncc(C(F)(F)F)cc2s1	-0.25%
CC1CC(NC(=O)/C(C#N)=C/c2ccc[nH]2)CC(C)(C)C1 (stereo unspecified)	-0.59%
N#CCc1ccc(OC(=O)c2cccnc2)cc1	12.3%
C[C@H](NC(=O)OC(C)(C)C)c1nnc(SCC(N)=O)o1	26.6%
COc1cccc(Nc2nc(N)c([N+](=O)[O-])c(NCc3ccco3)n2)c1	38.9%
O=C(CCCl)Nc1ccc(S(=O)(=O)NCc2ccco2)cc1	-12.6%
COc1ccc(C(=O)CN2C(=O)NC(C)(c3ccc(C)cc3)C2=O)cc1OC (stereo unspecified)	15.7%
CC(=O)Nc1cccc(-c2cnc3ccccc3n2)c1	-21.7%
CCCCc1nc(NCCN)c(C#N)c2c1CSC(C)(C)C2	101% (active)
O=C(Nc1ccc(C(=O)O)cc1)/C(=C/c1ccc([N+](=O)[O-])cc1)NC(=O)c1ccccc1	-5.43%
Oc1cccc(C2c3[nH]c4ccccc4c3CCN2Cc2cnn(-c3ccccc3)c2)c1 (stereo unspecified)	106% (active)
COc1cc(CN(C)Cc2nc3cc(C(F)(F)F)ccc3c(=O)[nH]2)ccc1OC(F)F	34.5%
Cc1ccc2nc(-c3cccc(Br)c3)cc(C(=O)Nn3cnnc3)c2c1	6.71%
OC(COc1ccc2c(c1)CCC2)CN1CCN(c2cccc(Cl)c2)CC1 (stereo unspecified)	44.8%
Cc1noc(C)c1S(=O)(=O)Nc1cc(C(F)(F)F)ccc1N1CCOCC1	13.3%
Cc1cc(C)c(NC(=O)CN2C(=O)NC(Cc3ccccc3)C2=O)c(C)c1 (stereo unspecified)	11.3%
COc1cc2[nH]c(=S)n(Cc3ccc(C)o3)c(=O)c2cc1OC	7.74%
COC(C[C@@H](O)[C@H](C)[C@H](O)COCc1ccccc1)OC	0.72%
COC(=O)c1c(C)oc(C)c1S(=O)(=O)NCc1ccc(Cl)cc1	30.1%
COc1ccc(C(=O)Nc2ccccc2C(=O)N/N=C/c2ccc(O)c(OC)c2)cc1	88.8% (active)
COc1cc(C2C(C#N)=C(C)NC3=C2C(=O)CC(C)(C)C3)ccc1O (stereo unspecified)	49.1%
CCOC(=O)C1=C(C)N=c2s/c(=C\C(=O)OC)c(=O)n2C1c1ccc(OC)cc1 (stereo unspecified)	89.2% (active)
O=C(c1ccco1)N1CCN(CCOc2ccccc2)CC1	1.67%
COc1ccc(CC(=O)Nc2ccc(C(=O)NC(C)(C)C)cc2)cc1	19.1%

Structure (SMILES)	inhibition
COc1cccc(CC(=O)Nc2ccc(-c3csc(C)n3)cc2)c1	7.07%
Cc1ccc(-c2csc(NNC(=O)c3ccccc3)n2)cc1	21.4%
Cc1ccc(-c2ccnc3nc(Sc4ncc(C(F)(F)F)cc4Cl)nn23)cc1	81.4% (active)
Cc1ccc(NC(=O)c2nc[nH]c2C(=O)N[C@@H](CCCCNC(=O)OC(C)(C)C)C(=O)OC(C)(C)C)cc1	60.9%
CCN(CC)S(=O)(=O)c1cc([N+](=O)[O-])ccc1NNC(=O)Nc1ccccc1	94.6% (active)
Cc1nnc2n1N=C(c1ccc3c(c1)NC(=O)CO3)CS2	8.13%
COc1ccc(S(=O)(=O)N(CC(=O)N/N=C/c2ccccc2C(=O)O)c2ccccc2OC)cc1	-10.7%
CCOc1cc2c(Cl)ncnc2c(OCC)c1OCC	23.1%
O=C(NC1(C(F)(F)F)NC(=O)N(C2CCCCC2)C1=O)c1ccco1 (stereo unspecified)	9.81%
CC(=O)Nc1ccc(S(=O)(=O)N2CCN(CCCOc3cc(C)ccc3C)CC2)cc1	71.1% (active)
C=CCNc1scc(-c2ccccc2)[n+]1CC=C	-28.4%
C/C(Cc1ccccc1)=N\NC(=O)CNC(=O)c1ccc2c(c1)OCCO2	14.9%
CN(CC(O)COc1ccc(S(=O)(=O)N2CCOCC2)cc1Cl)C1CCCCC1 (stereo unspecified)	9.37%
CC(C)CCN1NC2(CCC(C)CC2)NC1=S (stereo unspecified)	-10.5%
COC(=O)c1c(C(=O)OC)c2n(c1C)CCS2	14.2%
CCN(CC)S(=O)(=O)c1ccc2nc(COC(=O)c3n[nH]c4ccccc34)[nH]c2c1	104% (active)
O=C(NNC(=S)NC1CC2CCC1C2)c1ccc(Cl)cc1 (stereo unspecified)	-10.6%
Cc1ccc(-c2csc(-c3cc(C)on3)n2)cc1	-14.2%
CC(C)(C)C(=O)c1cnc(Nc2ccccc2)s1	4%
Oc1c(CN2CCN(c3ccc(F)cc3)CC2)cc(Cl)c2cccnc12	92% (active)
O=C(Cn1cnc2cc([N+](=O)[O-])ccc2c1=O)NC(=O)NCc1ccccc1	-6.05%
CCOC(=O)CN1CCC(c2ccccc2)CC1	8.89%
c1csc(-c2nnc(COc3ncnc4sccc34)o2)c1	4.38%
O=C(NCc1ccco1)C1CCCN1S(=O)(=O)c1ccccc1C(F)(F)F (stereo unspecified)	14.3%
